Paper PMC4336329 (PLoS ONE, 2015)
About 14,000 (4.5%) of roughly 310,000 compounds showed an effect of 50% or more. The effect is printed as a negative number. Only a selection was taken, and strong results are over-represented in it overall.

Each molecule was assayed against human ether-à-go-go-related gene (hERG) potassium channel (human, UniProt Q12809) (assay: primary screen, population patch clamp on CHO cells stably expressing hERG; higher = less effect of the substance).
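Note: peak tail current of the secondary pulse compared with the same well before compound.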

Sequence of human ether-à-go-go-related gene (hERG) potassium channel (Q12809 whole entry, looked up): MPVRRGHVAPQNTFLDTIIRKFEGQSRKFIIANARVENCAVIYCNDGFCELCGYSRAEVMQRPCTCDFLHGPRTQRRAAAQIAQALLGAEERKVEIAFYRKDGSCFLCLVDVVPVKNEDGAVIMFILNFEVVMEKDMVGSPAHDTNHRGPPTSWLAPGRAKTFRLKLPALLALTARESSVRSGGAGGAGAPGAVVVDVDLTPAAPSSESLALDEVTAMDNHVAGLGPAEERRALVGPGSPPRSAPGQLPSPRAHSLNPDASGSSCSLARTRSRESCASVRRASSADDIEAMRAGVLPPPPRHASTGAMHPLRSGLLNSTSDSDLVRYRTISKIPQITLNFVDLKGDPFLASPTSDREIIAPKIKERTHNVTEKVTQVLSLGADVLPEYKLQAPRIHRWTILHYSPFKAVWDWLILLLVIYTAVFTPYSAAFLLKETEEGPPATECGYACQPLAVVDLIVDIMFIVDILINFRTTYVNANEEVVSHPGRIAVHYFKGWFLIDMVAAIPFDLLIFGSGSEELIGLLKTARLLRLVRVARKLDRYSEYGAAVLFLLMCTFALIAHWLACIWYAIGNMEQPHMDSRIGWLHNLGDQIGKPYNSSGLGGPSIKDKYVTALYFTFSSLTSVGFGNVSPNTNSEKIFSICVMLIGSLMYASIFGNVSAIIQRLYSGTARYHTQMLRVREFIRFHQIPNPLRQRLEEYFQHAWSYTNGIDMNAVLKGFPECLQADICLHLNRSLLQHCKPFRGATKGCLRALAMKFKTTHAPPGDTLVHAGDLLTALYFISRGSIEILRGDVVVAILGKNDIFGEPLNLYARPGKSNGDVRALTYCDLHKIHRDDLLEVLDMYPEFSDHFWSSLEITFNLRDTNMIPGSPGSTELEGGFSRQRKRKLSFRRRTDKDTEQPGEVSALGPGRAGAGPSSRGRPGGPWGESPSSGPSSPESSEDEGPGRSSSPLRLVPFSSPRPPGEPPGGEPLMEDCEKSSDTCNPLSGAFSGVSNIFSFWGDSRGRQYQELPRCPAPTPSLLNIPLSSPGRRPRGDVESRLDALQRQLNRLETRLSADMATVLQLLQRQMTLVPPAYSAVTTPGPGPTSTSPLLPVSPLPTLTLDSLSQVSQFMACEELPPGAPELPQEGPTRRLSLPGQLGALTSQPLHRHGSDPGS

Structure (SMILES) | hERG current change (%, negative = inhibition) at 10uM [%]
COc1ccc2sc(-c3ccccc3OC)c(-c3ccc4c(c3)OCCO4)c2c1 | 17.2
N#Cc1ccc(NC(=O)CNc2cc(S(=O)(=O)N3CCOCC3)ccc2NCC2CCCO2)cc1 (stereo not drawn) | -70
O=C(c1ccc(N2CCCC2=O)cc1)N1CCN(c2ccccc2Cl)CC1 | -12.1
O=C(O)Cn1nnc2ccccc21 | -3.4
CCOC(=O)N1CCN(c2ncnc3c2[nH]c2ccc(F)cc23)CC1 | -2.67
COC(=O)C1Sc2[nH]c(=O)sc2C2c3ccccc3OC(=O)C12 (stereo not drawn) | -22.6
Cc1ccc(C(C(=O)NC2CCCC2)N(C(=O)c2csnn2)C2CCCC2)o1 (stereo not drawn) | -4.91
O=C(Nc1ccc(-c2csc(Nc3cccc(C(F)(F)F)c3)n2)cc1)c1cccc(C(F)(F)F)c1 | 9.98
Cc1cc(NC(=O)c2cccc(S(=O)(=O)N3CCOCC3)c2)c2ccccc2n1 | -16.2
Cc1ccc(S(=O)(=O)NNC(=O)C2CCCCC2)cc1 | 9.57
COc1cccc(-c2nn(-c3ccccc3)cc2CN(C)C(C)c2ccncn2)c1 (stereo not drawn) | -15.6
O=C(O)CSCC(=O)Nc1cccc(C(F)(F)F)c1 | -6.67
COc1ccc(-c2oc3ncnc(NCCCN4CCOCC4)c3c2-c2ccc(OC)cc2)cc1 | 2.49
COCCn1nnnc1CN(CCc1ccc(OC)c(OC)c1)Cc1cc2ccc(C)cc2[nH]c1=O | -42.8
Cc1cc(C)c(Cn2ncn(-c3ccc(Br)cc3)c2=O)c(C)c1 | 19.4
COc1cc(O)c(NC(C)=O)c2nonc12 | 11.2
Cc1cccc2sc(N(CCCN(C)C)C(=O)c3ccco3)nc12.Cl | -74.9
COCCCN(C(=S)Nc1cccc(Cl)c1)C(C)c1ccncc1 (stereo not drawn) | -17.3
O=C(c1ccc2c(c1)OCO2)C1CCCN(Cc2c(F)cccc2Cl)C1 (stereo not drawn) | -32.5
Cc1cccc(NC(=O)CCN2C(=O)C3C4C=CC(C4)C3C2=O)n1 (stereo not drawn) | 5.71

Structure (SMILES) | hERG current change (%, negative = inhibition) at 10uM [%]
CN1CCN(c2ccc(NC(=O)CN3CCOCC3)cc2F)CC1 | 24.5
N=C1SCC(=O)N1c1ccc(Cl)cc1 | 8.91
O=C(Nc1c2c(nn1-c1ccccc1)CS(=O)(=O)C2)c1ccco1 | -9.21
CCc1ccc(OCC(=O)N(CC)CC)cc1 | -55
COc1ccccc1N1CCN(Cc2ccc(F)cc2)CC1 | -14.7
CCNc1nc(NCC)nc(N/N=C/c2ccc(OC)cc2)n1 | 6.24
CCCc1cnc(N2CCN(C(=O)c3c(-c4ccccc4)noc3C)CC2)nc1 | -24.5
c1ccc(CN2CCN(c3ncccn3)CC2)cc1 | 11.6
Cc1nn(C(C)C)c(C)c1CN1CCC(C(=O)Nc2cccc(-c3cccc(F)c3)c2)CC1 | -67.8
COc1ccc(S(=O)(=O)N2CCC(n3cnc4cc(C(F)(F)F)ccc43)CC2)cc1 | -73.1
CC(CCc1ccco1)NC(=O)c1cc2c(-c3ccccc3F)nn(C)c2s1 (stereo not drawn) | -5.86
CCOC(=O)c1c(CSc2ccc(C)cc2)n(C)c2cc(Br)c(O)c(CN(C)C)c12.Cl.O | -54.9
CCN(CC)c1nc(C(N)=O)cc(-c2ccccc2)n1 | -0.608
CS(=O)(=O)N1CCC(C(=O)NCc2ccco2)CC1 | 6.1
CCn1cnc2cc(NCc3ccccc3Cl)ccc21 | -52.1
COc1cccc(-c2nn(-c3ccc(C)cc3)cc2C(=O)NCC2CCCO2)c1 (stereo not drawn) | -62.2
Cc1cc2oc(=O)cc(CN3CCN(Cc4ccccc4)CC3)c2cc1O | -53.3
O=C(C1=C[C@@H](c2ccc(Br)cc2)C[C@@H](OCCCCO)O1)N1CCOCC1 | -15.7
CCN(CC(=O)Nc1ccccc1C(F)(F)F)C(=O)CCc1nc2ccccc2c(=O)[nH]1 | 12.5
CCn1c(=O)c2c(nc(SCC(=O)NCC3CCCO3)n2C)n(C)c1=O (stereo not drawn) | -0.794

Structure (SMILES) | hERG current change (%, negative = inhibition) at 10uM [%]
Cc1cc(NC(=O)C(C)SCC(=O)Nc2ccccc2N2CCCC2)no1 (stereo not drawn) | 15.1
O=C(/C=C/c1ccc([N+](=O)[O-])s1)N1CCCC1 | -52.9
O=C(Nc1nnc(Cc2ccccc2F)s1)c1ccccc1Cl | 12.6
Cc1ccc(C2(C)NC(=O)N(CC(=O)N3CCN(S(=O)(=O)c4cccc(F)c4)CC3)C2=O)cc1 (stereo not drawn) | -65.7
CC(C)N1CCc2c(sc(NC(=O)c3ccc(C(=O)c4ccccc4)cc3)c2C(N)=O)C1.Cl | -38.2
Cc1cccc(NC(=O)CCN2CCC(C(N)=O)CC2)c1 | 9.57
O=C(CN(C(=O)c1csnn1)c1cccc2c1CCCC2)NCc1ccccc1 | -5.19
Cc1ccc(S(=O)(=O)N(CC(=O)NCCSCc2ccco2)c2ccc(F)cc2)cc1 | -28.3
O=C(Nc1cccnc1)c1cc(-c2ccc(Br)cc2)nc2ccccc12 | -2.53
COCCNC(=O)/C(C#N)=C/c1ccc(O)c([N+](=O)[O-])c1 | 14.7
Cc1ccc(NC(=O)C2CCCN(S(=O)(=O)c3c(C)noc3/C=C/N(C)C)C2)cc1F (stereo not drawn) | -1.44
C/C(=C\C(=O)N1CCc2ccccc21)C(=O)O | 18.5
COCCNC(=S)N1CCN(C(c2ccccc2)c2ccccc2)CC1 | -10.1
COc1cc(OC)cc(C(=O)NC(=S)Nc2ccc3[nH]c(=O)[nH]c3c2)c1 | -27
CCCCn1c(N)c(N(CCC(C)C)C(=O)C(C)N2C(=O)c3ccccc3C2=O)c(=O)[nH]c1=O (stereo not drawn) | 8.31
O=C(CSc1ccc2nnc(CCNC(=O)c3ccccc3)n2n1)NCc1ccccc1 | -8.24
COc1cccc(NC(=O)CSc2nc(=O)n(CCN(C)C)c3c2CCCC3)c1 | -49.9
COCCOC1CCN(C(=O)C2CCC(=O)N(Cc3cccc(F)c3)C2)CC1 (stereo not drawn) | 20.1
CCc1ccc(CNCCc2ccccc2F)cc1 | -67.7
O=C(NCc1ccccn1)c1ccc(Cl)c(S(=O)(=O)N2CCCCCC2)c1 | -64.5
